From PubChem BioAssay
Values joined by “and” are separate entries in the source; they are usually repeats but may differ in a detail not shown here. Identical values can stand only once. Active and inactive are the calls of the source.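 Rule for the calls, unless noted: active = normalized viability below 100% at a tested concentration; inactive = the rest.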

How the values were obtained:
[1] = compounds altering viability of human ES cells (AID 493140; call rule not given here;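 note: cells exposed to compounds for four days before counting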); conditions: human embryonic stem cell survival screen; stronger effect = higher value
[2] = P. berghei load reduction in hepatocytes – cell-based, HepG2, luciferase luminescence, HepG2 viability, primary screen (AID 624349; in the data active = parasite load remaining mostly below about 12%, no sharp cut-off; inactive = mostly above about 10%;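 note: 100% = mean of DMSO negative control wells on the same plate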); conditions: P. berghei liver stage in HepG2, luciferase luminescence, concentration not given here; parasite load remaining: stronger effect = lower value; viability: measured here: HepG2 viability without parasites
[3] = system: Aerobactin synthetase IucA (Klebsiella pneumoniae); assay: inhibition of K. pneumoniae IucA enzyme – biochemical, Tocris library, absorbance (AID 1345561; call rule not given here;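 note: 100% = enzyme without compound and 0% = no enzyme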); conditions: purified IucA enzyme assay, absorbance (OD) read-out; stronger effect = lower value;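 tested at 8 µM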
[4] = viability loss with induced miR-34 in A549 – imaging, A549 dox-inducible miR-34, nuclei and caspase counts, primary screen (AID 1347080;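 active = compounds whose cell count with miR-34 switched on is under 0.7 times the count with it off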); conditions: A549 miR-34 inducible, Hoechst nuclei count, 48 h
[5] = chitosan synthesis blockers in C. neoformans – flow cytometry, Cibacron Brilliant Red staining (AID 1347148; call rule not given here;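 note: compound exposure lasted three days at 37 degrees C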); conditions: Cryptococcus neoformans chitosan, stronger effect = lower value; at 10 µM unless noted
[6] = MELAS cybrid and Rieske KO viability enhancers – cell-based, MELAS cybrids, Rieske KO mouse fibroblasts, CellTiter-Glo, primary screen (AID 1508586;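 active = mean z-score across replicates of 1.96 or higher in either the MELAS or the Rieske mutant cell line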;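 note: z relative to plate mean and SD of compound and empty wells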); conditions: low glucose
[7] = drug combination growth inhibition, ovarian cancer – cell-based, oncology-focused library, rucaparib conditional, profiling panel (AID 1508598); conditions: patient-derived ovarian cancer cells, CellTiter-Glo viability, 144 h, stronger effect = lower value
[8] = galactose survival enhancers in mitochondrial complex I cybrids – cell-based, galactose medium, ATP luminescence, primary screen (AID 1645843;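 active = z-score of at least 1.8 in each of two replicates, scored against plate mean and spread of sample wells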;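 note: positive z means more ATP and so rescue of galactose-driven cybrid death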); conditions: complex I mutant cybrid cells, 72 h, stronger effect = higher value
[9] = compounds altering HSF1 focus formation in cells – imaging, Selleck Cancer Library (AID 1347162; in the data active = plate-normalised HSF1 focus index below about 0.46); conditions: human cells, HSF1 nuclear foci imaging, at 10 µM; SSMD: measured here: HSF1 foci SSMD mean; cell count: measured here: cell number; plate-normalised HSF1 focus index: stronger effect = lower value
[10] = growth inhibition, single agent or in combination, cell-based, chromothripsis tumors, cisplatin or BGB combos (AID 1671449; in the data active = inhibition above about 80%;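 note: cells exposed for 96 hours; 0% = vehicle DMSO and 100% = killing by high DMSO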); conditions: LFS_MB_P medulloblastoma cells
[11] = growth inhibition, single agent and combos, cell-based, chromothripsis tumors, cisplatin or BGB combos (AID 1671450; in the data active = inhibition above about 80%;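 note: cells exposed to compound for four days; 0% = vehicle DMSO and 100% = cell killing by high DMSO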); conditions: HDN33 neuroblastoma cells, stronger effect = higher value
[12] = growth inhibition, single agents and combos, ICB984, cell-based, cisplatin or BGB combos, synergistic combos for chromothripsis tumors (AID 1671451; call rule not given here;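 note: cells exposed for 96 hours before readout; 0% = vehicle DMSO and 100% = killing by high DMSO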); conditions: ICB984 medulloblastoma cells, drug combinations, stronger effect = higher value
[13] = growth inhibition, single agents and combos, HTB85, cell-based, BGB or cisplatin IC20 combos, synergistic combos for chromothripsis tumors (AID 1671453; in the data active = inhibition above about 80%;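 note: cells exposed for 96 hours before readout; 0% = vehicle DMSO and 100% = high DMSO killing control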); conditions: HTB85 osteosarcoma cells, drug combinations, stronger effect = higher value
[14] = growth inhibition, MDA-MB-436, cell-based, BGB or cisplatin combos, synergistic combos for chromothripsis tumors (AID 1671458; call rule not given here;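 note: cells exposed for 96 hours; 0% = vehicle DMSO and 100% = killing by high DMSO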); conditions: MDA-MB-436 breast carcinoma growth inhibition, drug combinations, stronger effect = higher value
[15] = BT084 cell growth, single and combined drugs, ICGC_MB145, cisplatin and BGB IC40 combos (AID 1671461; in the data active = inhibition above about 80%;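 note: cells exposed to drugs for 96 hours; 0% = vehicle DMSO and 100% = high DMSO full killing control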); conditions: BT084 medulloblastoma cells, drug combinations, stronger effect = higher value
[16] = RCMB18 cell growth, single agent and combined, cisplatin and BGB IC40 combos (AID 1671462; in the data active = inhibition above about 80%;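 note: cells exposed to compound for four days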); conditions: RCMB18 medulloblastoma cells, stronger effect = higher value
[17] = stronger effect = lower value, cell number ratio, induced over uninduced
[18] = measured here: relative caspase fold change +Dox/-Dox
[19] = measured here: total cells with miR-34 induction, stronger effect = lower value
[20] = measured here: total cells without miR-34 induction

For CN(C)CCCn1cc(C2=C(c3c[nH]c4ccccc34)C(=O)NC2=O)c2ccccc21, which survival [1] is on record?
Its survival is 60.4 (inactive).

And the parasite load remaining [2]?
The parasite load remaining was 40.8% (inactive).

And the viability [2]?
The viability was 101%.

What about the remaining activity [3] of the same compound?
Its remaining activity is 99.8% (inactive).

What about the fold change [4, 17] of the same compound?
The fold change was 1.07 (inactive) and 1 (inactive) and 1.3 (inactive).

What about the fold change [4, 18] of the same compound?
The fold change was 0.742 and 0.718 and 1.02.

What about the cell count [4, 19] of the same compound?
The cell count was 1180 and 5040 and 4700.

What about the cell count [4, 20] of the same compound?
The cell count was 1100 and 5040 and 3620.

And the fold fluorescence [5]?
Its fold fluorescence is 5.95 [at 121.2 µM] (inactive).

And the z-score ([6]; MELAS cybrid survival, CellTiter-Glo 48 h, stronger effect = higher value)?
The z-score was -0.455 (inactive).

And the z-score ([6]; Rieske KO mouse fibroblast survival, CellTiter-Glo 72 h)?
The z-score was -0.16.

And the viability ([7]; at 0.000305 µM, OCI-C5x cells, with rucaparib 10 µM, 100% = cells with rucaparib alone)?
The viability was 111% (inactive).

What about the viability ([7]; at 0.000305 µM, OCI-C5x cells, without rucaparib) of the same compound?
Its viability is 113% (inactive).

What about the viability ([7]; at 0.000305 µM, OCI-P5x cells, with rucaparib 20 µM, 100% = cells with rucaparib alone) of the same compound?
The viability was 94.2% (active).

What about the viability ([7]; at 0.000305 µM, OCI-P5x cells, without rucaparib) of the same compound?
The viability was 96.8% (active).

What about the viability ([7]; at 0.00122 µM, OCI-C5x cells, with rucaparib 10 µM, 100% = cells with rucaparib alone) of the same compound?
The viability was 124% (inactive).

And the viability ([7]; at 0.00122 µM, OCI-C5x cells, without rucaparib)?
The viability was 118% (inactive).

And the viability ([7]; at 0.00122 µM, OCI-P5x cells, with rucaparib 20 µM, 100% = cells with rucaparib alone)?
The viability was 102% (inactive).

And the viability ([7]; at 0.00122 µM, OCI-P5x cells, without rucaparib)?
Its viability is 96% (active).

And the viability ([7]; at 0.00488 µM, OCI-C5x cells, with rucaparib 10 µM, 100% = cells with rucaparib alone)?
Its viability is 118% (inactive).

What about the viability ([7]; at 0.00488 µM, OCI-C5x cells, without rucaparib) of the same compound?
The viability was 118% (inactive).

And the viability ([7]; at 0.00488 µM, OCI-P5x cells, with rucaparib 20 µM, 100% = cells with rucaparib alone)?
Its viability is 104% (inactive).

And the viability ([7]; at 0.00488 µM, OCI-P5x cells, without rucaparib)?
Its viability is 101% (inactive).

And the viability ([7]; at 0.0195 µM, OCI-C5x cells, with rucaparib 10 µM, 100% = cells with rucaparib alone)?
The viability was 118% (inactive).

And the viability ([7]; at 0.0195 µM, OCI-C5x cells, without rucaparib)?
Its viability is 108% (inactive).

And the viability ([7]; at 0.0195 µM, OCI-P5x cells, with rucaparib 20 µM, 100% = cells with rucaparib alone)?
The viability was 103% (inactive).

What about the viability ([7]; at 0.0195 µM, OCI-P5x cells, without rucaparib) of the same compound?
Its viability is 105% (inactive).

And the viability ([7]; at 0.0781 µM, OCI-C5x cells, with rucaparib 10 µM, 100% = cells with rucaparib alone)?
Its viability is 113% (inactive).

What about the viability ([7]; at 0.0781 µM, OCI-C5x cells, without rucaparib) of the same compound?
Its viability is 120% (inactive).

And the viability ([7]; at 0.0781 µM, OCI-P5x cells, with rucaparib 20 µM, 100% = cells with rucaparib alone)?
Its viability is 101% (inactive).

And the viability ([7]; at 0.0781 µM, OCI-P5x cells, without rucaparib)?
Its viability is 105% (inactive).

And the viability ([7]; at 0.313 µM, OCI-C5x cells, with rucaparib 10 µM, 100% = cells with rucaparib alone)?
The viability was 120% (inactive).

And the viability ([7]; at 0.313 µM, OCI-C5x cells, without rucaparib)?
Its viability is 134% (inactive).

And the viability ([7]; at 0.313 µM, OCI-P5x cells, with rucaparib 20 µM, 100% = cells with rucaparib alone)?
Its viability is 108% (inactive).

And the viability ([7]; at 0.313 µM, OCI-P5x cells, without rucaparib)?
The viability was 109% (inactive).

And the viability ([7]; at 1.25 µM, OCI-C5x cells, with rucaparib 10 µM, 100% = cells with rucaparib alone)?
Its viability is 122% (inactive).

What about the viability ([7]; at 1.25 µM, OCI-C5x cells, without rucaparib) of the same compound?
The viability was 130% (inactive).

What about the viability ([7]; at 1.25 µM, OCI-P5x cells, with rucaparib 20 µM, 100% = cells with rucaparib alone) of the same compound?
The viability was 116% (inactive).

And the viability ([7]; at 1.25 µM, OCI-P5x cells, without rucaparib)?
Its viability is 109% (inactive).

And the viability ([7]; at 5 µM, OCI-C5x cells, with rucaparib 10 µM, 100% = cells with rucaparib alone)?
The viability was 109% (inactive).

What about the viability ([7]; at 5 µM, OCI-C5x cells, without rucaparib) of the same compound?
The viability was 146% (inactive).

What about the viability ([7]; at 5 µM, OCI-P5x cells, with rucaparib 20 µM, 100% = cells with rucaparib alone) of the same compound?
Its viability is 101% (inactive).

What about the viability ([7]; at 5 µM, OCI-P5x cells, without rucaparib) of the same compound?
The viability was 105% (inactive).

And the z-score [8]?
Its z-score is -0.475 (inactive).

Which results are given for N.N.O=C(O)C1(C(=O)O)CCC1.[Pt]?
parasite load remaining [2]: 105% (inactive) and 45.1% (inactive); viability [2]: 75.3% and 97.1%; remaining activity [3]: 100% (inactive); fold change [4, 17]: 0.91 (inactive) and 1.06 (inactive); fold change [4, 18]: 1.49 and 3.05; cell count [4, 19]: 7500 and 6220; cell count [4, 20]: 8240 and 5890; SSMD [9]: 2.09; cell count [9]: 7840; plate-normalised HSF1 focus index [9]: 1.08 (inactive); z-score [8]: -0.15 (inactive); inhibition ([10]; at 0.5 µM, stronger effect = higher value): -25.8% (inactive) and -25% (inactive); inhibition ([10]; measured here: combination with BGB IC20, at 0.005 µM): -21.9% and -15.8%; inhibition ([10]; measured here: combination with BGB IC40, at 0.005 µM): -33.4% and -11.2%; inhibition ([10]; measured here: combination with BGB IC40, at 0.05 µM): -8.87% and -31.1%; inhibition ([10]; measured here: combination with cisplatin, at 0.5 µM, stronger effect = higher value): -41.1% and -20.3%; inhibition ([10]; measured here: combination with cisplatin, at 5 µM, stronger effect = higher value): -26.5% and -12.9%; inhibition ([11]; BGB combo, at 5 µM): -9.54% and -0.176%; inhibition ([11]; at 0.5 µM): -16.9% (inactive) and -34.4% (inactive); inhibition ([11]; cisplatin combo, at 5 µM): -4.51% and -16.2%; inhibition ([11]; measured here: with BGB IC20 combination, at 0.5 µM): -16.3% and -33.3%; inhibition ([11]; measured here: with cisplatin IC20 combination, at 0.5 µM): 7.01% and -41.5%; inhibition ([11]; single agent, at 5 µM): -8.33% and -8.24%; inhibition ([12]; BGB IC20 combo, at 0.005 µM): -23.8% and 9.43%; inhibition ([12]; BGB IC40 combo, at 0.005 µM): -28.7% and -26%; inhibition ([12]; BGB IC40 combo, at 0.05 µM): -33.8% and -31.4%; inhibition ([12]; at 0.5 µM): -17.7% (inactive) and -35.2% (inactive); inhibition ([12]; cisplatin combo, at 0.05 µM): -33.8% and -36.1%; inhibition ([12]; cisplatin combo, at 0.5 µM): -26.5% and -43.2%; inhibition ([12]; cisplatin combo, at 5 µM): -41.9% and -11%; inhibition ([12]; measured here: 5 uM single agent, at 5 µM): -8.78% and -6.62%; inhibition ([13]; at 0.5 µM): -12.1% (inactive) and -29.4% (inactive); inhibition ([13]; measured here: with BGB IC20, at 0.5 µM): -30.4% and -34.9%; inhibition ([13]; measured here: with BGB IC20, at 5 µM): 11.7% and -2.3%; inhibition ([13]; measured here: with cisplatin IC20, at 0.5 µM): 2.42% and -41.2%; inhibition ([13]; measured here: with cisplatin IC20, at 5 µM): 0.587% and 34.7%; inhibition ([13]; single agent, at 5 µM): -3.92% and 13.4%; inhibition ([14]; at 0.5 µM): -21.7% (inactive) and -6.11% (inactive); inhibition ([14]; measured here: BGB combination, at 0.5 µM): -33.8% and -15%; inhibition ([14]; measured here: BGB combination, at 5 µM): 3.84% and 2.53%; inhibition ([14]; measured here: cisplatin combination, at 0.5 µM): -26.3% and -12.4%; inhibition ([14]; measured here: cisplatin combination, at 5 µM): 14% and 17.8%; inhibition ([15]; at 0.5 µM): -21% (inactive) and -15.1% (inactive); inhibition ([15]; cisplatin combination, at 0.5 µM): -2.17% and -35.9%; inhibition ([15]; cisplatin combination, at 5 µM): -41.8% and -20.7%; inhibition ([15]; measured here: BGB IC40 combination 0.05 uM, at 0.05 µM): -10.5% and -37.9%; inhibition ([15]; single agent, at 5 µM): -52.9% and -21.2%; inhibition ([16]; at 0.5 µM): -27.3% (inactive) and -19.1% (inactive); inhibition ([16]; cisplatin combo, at 5 µM): -0.537% and -4.06%; inhibition ([16]; measured here: BGB IC40 combination, at 0.05 µM): -23.2% and -16.9%; inhibition ([16]; measured here: combination with cisplatin, at 0.5 µM): -19.3% and -17.8%; inhibition ([16]; single agent, at 5 µM): -46.1% and -19.1%
